Bioassay records from PubChem BioAssay.
KCNQ2 block = KCNQ2 (rat) channel inhibition. 310,000 compounds, 1.1% hits. O88943. CHO-K1 KCNQ2, FluxOR thallium flux, 20 min; hits give low values. AID 2156. B-score at 10 µM;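 active = fluorescence ratio B-score at most minus 3 library SDs, with starting brightness B-score within 2 library SDs, cut at about -5.5 in these data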
KCNQ2 enhance = enhances the rat KCNQ2 potassium channel; CHO-K1 KCNQ2, FluxOR thallium flux fluorescence; hits give high values; O88943; AID 2239; B-score at 10 µM; 310,000 compounds, 0.54% hits;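 active = fluorescence ratio B-score at least 3 SD of library B-scores, with initial fluorescence B-score within 3 of them, cut at about 5.3 in these data; same plate scores as AID 2156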;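 also: B-score of peak minus minimum over baseline fluorescence ratio after K+ and Tl+ stimulus; positive B-score means potentiation of KCNQ2 with more thallium influx and brighter signal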
Kir21 conf inh = confirmation of mouse Kir2.1 potassium channel inhibitors; Tl flux remaining, % of negative control (hits give low values), % at 10 µM; shares compounds with KCNQ2 enhance; 2,300 compounds, 41% hits; Kir2.1-expressing cells, FluxOR thallium flux fluorescence; hits give low values;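 active = Primary-screen hit whose thallium flux fell at least 3 control SD below untreated wells in both duplicates, with normal baseline fluorescence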
HEK293 Tl flux = parental HEK293 activity in Kir2.1 inhibitor counter-screen; shares compounds with KCNQ2 enhance; parental HEK293 cells, FluxOR thallium flux fluorescence; 0% = unstimulated blank wells; 2,300 compounds, 19% hits; FluxOR signal as % of negative control (100 = no effect), % at 10 µM;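 active = dye signal at least 3 control SD above or below untreated wells in both duplicates, raw fluorescence within 3, either direction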;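 also: percent is based on the flux ratio of peak minus minimum fluorescence over baseline F0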
CHO-K1 Tl ctr = counter-screen for KCNQ2 potentiators: effect in parental CHO-K1 cells | shares compounds with KCNQ2 enhance | activity increase over 3SD of controls, % at 10 µM | 1,200 compounds, 43% hits | FluxOR thallium flux fluorescence; zero = vehicle mean+3SD, 100% = vehicle-minus-blank window | AID 2282;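 active = signal rise of at least 3 SD above the untreated control mean, in both duplicate wells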;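 also: counter screen of KCNQ2 potentiator hits so any rise reflects channel-independent effects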
KCNQ1 pot spec = selectivity of KCNQ2 potentiators: effect on human KCNQ1; AID 2283; CHO KCNQ1 stable, FluxOR thallium flux fluorescence; beyond 3SD, as % of vehicle-control signal; shares compounds with KCNQ2 enhance; activation over 3SD threshold, % at 10 µM; 1,200 compounds, 28% hits;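 active = fluorescence ratio rise of at least 3 SD of vehicle wells above their mean, in both replicate wells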
Target sequence (P51787 whole entry, looked up): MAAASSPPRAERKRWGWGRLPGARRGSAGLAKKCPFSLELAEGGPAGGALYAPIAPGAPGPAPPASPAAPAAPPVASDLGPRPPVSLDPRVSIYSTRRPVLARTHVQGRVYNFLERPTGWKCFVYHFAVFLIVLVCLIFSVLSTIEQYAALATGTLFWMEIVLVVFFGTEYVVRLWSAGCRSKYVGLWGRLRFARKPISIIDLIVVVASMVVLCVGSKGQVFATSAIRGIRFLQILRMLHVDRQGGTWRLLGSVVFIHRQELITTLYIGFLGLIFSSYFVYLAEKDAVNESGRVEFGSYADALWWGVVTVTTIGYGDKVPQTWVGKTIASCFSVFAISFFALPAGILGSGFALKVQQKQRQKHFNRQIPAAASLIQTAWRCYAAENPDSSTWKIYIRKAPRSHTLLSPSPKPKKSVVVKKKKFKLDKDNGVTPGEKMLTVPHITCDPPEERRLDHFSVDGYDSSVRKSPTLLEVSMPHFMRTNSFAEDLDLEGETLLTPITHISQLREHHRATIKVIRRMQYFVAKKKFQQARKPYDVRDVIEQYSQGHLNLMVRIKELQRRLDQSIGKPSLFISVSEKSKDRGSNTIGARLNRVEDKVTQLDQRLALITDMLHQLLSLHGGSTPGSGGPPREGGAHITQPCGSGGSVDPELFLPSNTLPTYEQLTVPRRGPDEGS
KCNQ2 pot confirm = confirmation of rat KCNQ2 potassium channel potentiators; 1,200 compounds, 68% hits; potentiation, less the hit threshold, % at 10 µM; AID 2287; CHO-KCNQ2 cells, FluxOR thallium flux fluorescence; shares compounds with KCNQ2 enhance;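 active = fluorescence ratio rising 3 SD or more over the vehicle control mean in both replicates, plus primary screen hit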;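 also: peak minus minimum thallium fluorescence divided by baseline after K/Tl stimulus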
Kir21 spec = tests whether KCNQ2 potentiators also affect mouse Kir2.1; shares compounds with KCNQ2 enhance; HEK293 Kir2.1, FluxOR thallium flux fluorescence; activity over 3SD threshold, % at 10 µM; 1,200 compounds, 2% hits; AID 2345;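 active = fluorescence ratio rise of at least 3 SD above the vehicle-control mean, seen in both replicates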
KCNQ2 W236L MoA = potentiates the retigabine-insensitive rat KCNQ2 W236L mutant channel; AID 2558; 940 compounds, 10% hits; current increase over 3SD of negative controls (%), hits give high values, % at 25 µM; CHO KCNQ2-W236L, automated patch clamp current; shares compounds with KCNQ2 enhance;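 active = current increase at least 3 SD of the untreated controls above them in both duplicate recordings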
Of the large screens only hits and unclear results are named; the others gave an inactive call (follow-up assays come after a bar, where shown); ! = not confirmed by another sample. Hits are enriched below; roughly 1.6% of the tested compounds scored in any of these assays.

O=C(NNC(=O)C1CCCN(S(=O)(=O)c2cccc(F)c2)C1)C1CC1 (stereo not given)	none (no result: KCNQ2 enhance)
O=S(=O)(NCc1csc(-c2cccs2)n1)c1cccc(C(F)(F)F)c1	none | Kir21 conf inh 42% | HEK293 Tl flux inactive
Cc1ccc(CCNC(=O)c2nnc(CS(=O)(=O)c3ccccc3)o2)cc1	none (no result: KCNQ2 enhance)
COc1cccc(CC(=O)Nc2ccc3c(c2)CCC3)c1	KCNQ2 enhance 6 | Kir21 conf inh inactive | HEK293 Tl flux inactive | CHO-K1 Tl ctr inactive | KCNQ1 pot spec inactive | KCNQ2 pot confirm 12 | Kir21 spec inactive | KCNQ2 W236L MoA inactive
CC(C)(C)c1ccc(/C=C2/SC(N3CCCC3)=NC2=O)cc1	KCNQ2 enhance 6.9 | Kir21 conf inh inactive | HEK293 Tl flux inactive | CHO-K1 Tl ctr 4.3 | KCNQ1 pot spec inactive | KCNQ2 pot confirm 12 | Kir21 spec inactive | KCNQ2 W236L MoA 0.6%
CCn1c(SCc2cccc(F)c2)nnc1-c1ccncc1	none
CCOC(=O)c1c(-c2cccs2)csc1NC(=O)CC(C)C	none (no result: KCNQ2 enhance)
CCN(CCCNC(=O)COc1cc(=O)n(C)c2ccccc12)c1cccc(C)c1	none (no result: KCNQ2 enhance) | Kir21 conf inh 60% | HEK293 Tl flux inactive
CCN(CC)CCn1c(=N)n(CC(O)COc2cccc(C)c2)c2ccccc21 (stereo not given)	none (no result: KCNQ2 enhance) | Kir21 conf inh 56% | HEK293 Tl flux inactive
CN1CCN(S(=O)(=O)c2cccc(C(=O)Nc3ccccc3N3CCOCC3)c2)CC1	none
CCOc1ccc(N2CC(O)=C(c3ccccc3)C2=N)cc1	none
O=[N+]([O-])c1c(Nc2cccc(O)c2)cc(Cl)c2nonc12	KCNQ2 block -16 | Kir21 conf inh inactive | HEK293 Tl flux inactive
O=C(CN(Cc1ccco1)C(=O)c1ccc(Cl)cc1)Nc1c(Cl)cc(Cl)cc1Cl	none (no result: KCNQ2 enhance)
COc1cc(C(=O)NC(=S)Nc2ccccc2N2CCCC2)cc(OC)c1OC	none (no result: KCNQ2 enhance)
CCOC(=O)C1=C(C)NC(SC)=C(C#N)C1CC(C)C (stereo not given)	none (no result: KCNQ2 enhance) | Kir21 conf inh 74% | HEK293 Tl flux inactive
Cc1oc(-c2cccc(Cl)c2)nc1CN1CCC(C(=O)NC2CC2)CC1	none
Cc1ccc2oc(C(=O)NCC3CCOCC3)c(C)c2c1	none
COc1ccc(CN2CCN(C(=O)CC(C)C)CC2)cc1Br	none (no result: KCNQ2 enhance)
O=C(Nc1ccc(Cl)cc1)Nc1ccc(N2CCOCC2)cc1	none (no result: KCNQ2 enhance)
Cc1cc(C(C)(C)C)cc(C)c1Cn1c2[n+](c3ccc(C(F)(F)F)cc31)CCCCC2	none (no result: KCNQ2 enhance) | Kir21 conf inh 46% | HEK293 Tl flux inactive
CC1CCCN(C(=O)CNS(=O)(=O)c2cccs2)C1 (stereo not given)	none (no result: KCNQ2 enhance)
COc1cccc(NC(=O)C(C)N2C(=O)c3ccccc3C2=O)c1 (stereo not given)	none
COc1ccccc1-c1nnc(SCC(=O)Nc2ccc(S(N)(=O)=O)cc2)n1N	none
O=C(CCC1CCCCC1)NCc1cccs1	KCNQ2 enhance 7.4 | Kir21 conf inh inactive | HEK293 Tl flux inactive | CHO-K1 Tl ctr 54 | KCNQ1 pot spec inactive | KCNQ2 pot confirm 15 | Kir21 spec inactive | KCNQ2 W236L MoA inactive
Cc1ccnc(NCc2ccccc2O)c1	none
CCCCc1nc2ccccc2c(=O)n1NC(=O)c1c(O)c2c(n(CC(C)C)c1=O)CCCC2	none (no result: KCNQ2 enhance)
CCCCC(CC)CNS(=O)(=O)c1ccc2c(c1)CCN2C(=O)CCC(=O)O (stereo not given)	none (no result: KCNQ2 enhance) | Kir21 conf inh inactive | HEK293 Tl flux inactive
COc1ccccc1N1CCN(C(=O)c2oc3cc(C)c(C)cc3c2C)CC1	none (no result: KCNQ2 enhance)
Cc1ccc(C(=O)NCCCNC(=O)Cc2ccc(Cl)cc2)cn1	none
NC(=O)c1ccc2c(=O)c(O)c(-c3cc(Cl)c(N)c(Cl)c3)[nH]c2c1	none
Cn1c(=O)c2c(SCC(=O)N3CCOCC3)nc(C3CCCCC3)nc2n(C)c1=O	none
COC(=O)c1cn(NC(=O)CCC2CCCC2)c(=O)c2ccccc12	KCNQ2 enhance 28 | Kir21 conf inh inactive | HEK293 Tl flux inactive | CHO-K1 Tl ctr 104 | KCNQ1 pot spec inactive | KCNQ2 pot confirm 122 | Kir21 spec inactive | KCNQ2 W236L MoA inactive
O=C(CSc1nc2ccccc2[nH]1)N1CCCCC1	none
Oc1ccc(Nc2nc(NCC3CCCO3)c3ccccc3n2)cc1 (stereo not given)	none (no result: KCNQ2 enhance) | Kir21 conf inh inactive | HEK293 Tl flux inactive
O=C(Nc1nnc(-c2ccccc2)o1)c1cc(Cl)sc1Cl	none
COCCn1c(C)c(C)c(S(=O)(=O)c2ccccc2)c1N	none (no result: KCNQ2 enhance)
O=C(Nc1cccnc1)c1ccc(Oc2ccccc2)cc1	KCNQ2 enhance 18.4 | Kir21 conf inh inactive | HEK293 Tl flux inactive | CHO-K1 Tl ctr inactive | KCNQ1 pot spec inactive | KCNQ2 pot confirm 85.1 | Kir21 spec inactive | KCNQ2 W236L MoA inactive
CCOc1ccc(-n2cc(-c3ccccc3)c3c(=S)nc[nH]c32)cc1	KCNQ2 enhance 6.9 | Kir21 conf inh inactive | HEK293 Tl flux 148.0% | CHO-K1 Tl ctr 11.3 | KCNQ1 pot spec inactive | KCNQ2 pot confirm 0.0 | Kir21 spec inactive | KCNQ2 W236L MoA inactive
Oc1ccccc1C1=NN(c2ccccc2)C(c2ccc(F)cc2)C1 (stereo not given)	none
CCCN1CCC2(CC1)NC(C(=O)O)Cc1c2[nH]c2ccccc12 (stereo not given)	none (no result: KCNQ2 enhance)
COc1ccc(S(=O)(=O)N2CCOC2CNC(=O)C(=O)NCCCN2CCOCC2)cc1OC (stereo not given)	none
Cc1cc2ncn(-c3ncnc4sc5c(c34)CCCC5)c2cc1C	none (no result: KCNQ2 enhance)
CCS(=O)(=O)c1ccc(N=Nc2ccc(O)c3ncccc23)c(OC)c1	none
COc1ccc(Cn2ccnc2SCC(=O)Nc2ccccc2F)cc1	none (no result: KCNQ2 enhance)
COc1cccc(N2CCN(C(=O)c3cc4ccc(OC)cc4[nH]3)CC2)c1	none
O=C(c1ccncc1)N1N=C(C2CC2)CC1(O)C(F)(F)F (stereo not given)	KCNQ2 enhance 6.54 | Kir21 conf inh inactive | HEK293 Tl flux inactive | CHO-K1 Tl ctr 56.2 | KCNQ1 pot spec inactive | KCNQ2 pot confirm inactive | Kir21 spec inactive
COc1ccc(C(CNC(=O)c2oc3cc(Br)ccc3c2C)N2CCCCC2)cc1 (stereo not given)	none (no result: KCNQ2 enhance)
